Each sequence was assayed on RXRa DBDmut IVT, anti-RXR (DBD mutation: RXRa K156A/R161A, NR concentration 90 nM) (assay: PBM binding z-score (relative to random genomic background probes); higher = stronger binding; sequences stand for … in GC…GCGATTGACAGCGTAGAATGAAGG).
Method in brief: (§1)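 The probes on custom Agilent 4×180K protein-binding microarrays were double-stranded, with 34-nt variable regions bearing direct-repeat seeds, single-nucleotide variants, half-site ablations and random human genomic background sequences. Incubation lasted 1 h with ligand-free nuclear receptor dimers in PBS pH 7.4, 2% milk, 0.02% Triton X-100, 1 mM DTT, 0.2 mg/mL BSA and 0.4 mg/ml salmon testes DNA. Antibodies against each partner (one per run) detected bound dimers, and fluorescence scans were regression-normalized. Binding z-scores take the random background probes as reference.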

Point of comparison: CCTCGGAGGACAGAAGGTCAGAGCGGTCCGCTTT, PBM binding z-score 0.0416. Against it:
- TGAATGAGGTTAAAGATCAGGGACCGTGGCGTCG — higher, 0.631
- CAAACTTGGTCACGAAAGGTCAAAGTCGAATGAC — higher, 1.4
- GGAACGAGGGCAAAGTTGATTGCATCTGTCGACG — higher, 2.7
- CAGCCTCGGTCAGGGCCAGTATAGGAGGAACGTT — lower, -0.961
- TCGAGTAGGTTAGTCGAGGCATTCAGCCAACATA — lower, -0.0873
- CGTCCAATGTCATAGGAGGTCAGTGAAGACAGAT — higher, 0.694
- GCTGCTTGGTCAGGTTGGTCAGCTAACGGGTACG — lower, 0.0173
- GCAGACAGGTGAAGCGCAGGTAACTCAGGGTGGC — lower, -0.801
- GCTAGCAGGCCATTTGGGTCCCTCAATGACGGGC — lower, -0.721
- ATCTCTAGGTTACCAAGTTCAGTGAATGCCGAAC — higher, 1.48
- CGTCCAAGGTCAATGCTAAGTCAGTGAAAGCATT — higher, 3.39
- ATCGAAAGGTCTAGGTGAGTATAGAGAAAGGGAA — higher, 0.133
- CATACAGGGTCAGCTTGGCCAGAGTAGGGACGGC — higher, 1.58
- CCTACTGGGCTACGAAAGGTCATTGATTCAGTGA — higher, 0.401
- ATATGTAGGTTGCATCCGGGTCATTCAGGCTATG — higher, 0.735
- TAGCCTAGGTCATTCAAGGGCCAGTATAGAAAGC — higher, 1.71
- AGAATGAGGATACCAAAGATCAGGGAAACGCTTG — lower, -0.419

What follows are sequences tested on RXRa homodimer (NR concentration 180 nM) in the same assay as above.
Method in brief: as §1

Point of comparison: ATACCAAGGTGATGGTGAGGTCGTTGATACTAAC, PBM binding z-score 1.11. Against it:
- TAGACTAGGTCATTCAGGGGCCAGTATAGAAAGC — higher, 2.82
- TGTGCTAGGTCAGTTGGTCAGCTAACGAGCTGCC — lower, 0.793
- TTACCACGGTGAAGGTCGTTGATCCCTCTGTAGA — higher, 1.37
- TTACCAAGGTGAGCTGAGGTCGTTCATCCAACTC — higher, 1.3
- ATCGGAAGGTCGACGAGGTGAGTATACACCGTTT — higher, 2.37
- CCAGACAGGTGAAAGGTAACTTAGTCTGGTACGC — higher, 2.05
- AGTCAAAGTTCAGGGCGAGGTAACGTAAAGCACG — higher, 3.15
- TCTGGTTGGTCACGGAGGTCACACACGACGGGTA — higher, 4.97
- TTACCAAGGTTAAGGTCGTTGATCCCTCTGTAGA — higher, 3.4
- CCTCGGAGGACAAGAGGAGGTCAGAGCTGCCAGA — higher, 1.58
- GCTTACGGGTCAAAGGATATAGCATGAATAGAAT — higher, 5.17
- CGTCCAAGGTAAAAGGTCAGTGAAGAGATGACGG — higher, 5.53
- CGTCCAAGGTCAGGGTCAGTGAAAGAGACTCGAA — higher, 5.14
- ATCTCTAGGTAAAGTTCGGTGAAAGATCGATAGA — lower, 0.31
- CAAACTAGGTCGAGGTCAAAGTCGGTTTGTGCCA — higher, 5.63
- CCTAACGGGTCACGAGGTTATAGCACGACGAGCG — higher, 6.09
- CAAACTAGGTCACGAAAGGCCAAAGTCGAATGAC — higher, 3.94
- CGTGCAAGGTCAATGCTAGGTCAGTGAAAGCATT — higher, 5.44
- CCTACTGGGCCATTCAGAGGTCATTGAGCATATG — higher, 3.54
- CCTTACGGGTCACGAGGTTACAGCACGACGAGCG — higher, 7.09
- GATACAGGGTCAGCTAGAGGCCAGAGTATGGAAA — higher, 4.36
- TGAATGAGGTTAAAGATCAGGGACCGTGGCGTCG — higher, 3.61
- CAAACTTGGTCACGAAAGGTCAAAGTCGAATGAC — higher, 7.01
- GGAACGAGGGCAAAGTTGATTGCATCTGTCGACG — higher, 1.76
- CCTCGGAGGACAGAAGGTCAGAGCGGTCCGCTTT — higher, 1.82
- CAGCCTCGGTCAGGGCCAGTATAGGAGGAACGTT — lower, -0.355
- TCGAGTAGGTTAGTCGAGGCATTCAGCCAACATA — lower, -0.032
- CGTCCAATGTCATAGGAGGTCAGTGAAGACAGAT — higher, 2.17
- GCTGCTTGGTCAGGTTGGTCAGCTAACGGGTACG — lower, -0.438
- GCAGACAGGTGAAGCGCAGGTAACTCAGGGTGGC — lower, 0.395
- GCTAGCAGGCCATTTGGGTCCCTCAATGACGGGC — lower, -0.4
- ATCTCTAGGTTACCAAGTTCAGTGAATGCCGAAC — higher, 1.26
- CGTCCAAGGTCAATGCTAAGTCAGTGAAAGCATT — higher, 4.48
- ATCGAAAGGTCTAGGTGAGTATAGAGAAAGGGAA — lower, 0.532
- CATACAGGGTCAGCTTGGCCAGAGTAGGGACGGC — higher, 4.13
- CCTACTGGGCTACGAAAGGTCATTGATTCAGTGA — higher, 5.27
- ATATGTAGGTTGCATCCGGGTCATTCAGGCTATG — higher, 2.28
- TAGCCTAGGTCATTCAAGGGCCAGTATAGAAAGC — higher, 3.14
- AGAATGAGGATACCAAAGATCAGGGAAACGCTTG — lower, 0.36
